# Compound activity deposited in PubChem BioAssay by several laboratories.
# Mdm2 MdmX PPI: human Mdm2/MdmX binding inhibition | O15151+Q00987 | SaOS-2 split-luciferase Mdm2/MdmX complementation, luminescence | inhibition, % at 8 µM | 330,000 compounds, 3% hits;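 active = inhibition of at least 50% at 8 µM in the primary screen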
# Target sequence (O15151 whole entry, looked up): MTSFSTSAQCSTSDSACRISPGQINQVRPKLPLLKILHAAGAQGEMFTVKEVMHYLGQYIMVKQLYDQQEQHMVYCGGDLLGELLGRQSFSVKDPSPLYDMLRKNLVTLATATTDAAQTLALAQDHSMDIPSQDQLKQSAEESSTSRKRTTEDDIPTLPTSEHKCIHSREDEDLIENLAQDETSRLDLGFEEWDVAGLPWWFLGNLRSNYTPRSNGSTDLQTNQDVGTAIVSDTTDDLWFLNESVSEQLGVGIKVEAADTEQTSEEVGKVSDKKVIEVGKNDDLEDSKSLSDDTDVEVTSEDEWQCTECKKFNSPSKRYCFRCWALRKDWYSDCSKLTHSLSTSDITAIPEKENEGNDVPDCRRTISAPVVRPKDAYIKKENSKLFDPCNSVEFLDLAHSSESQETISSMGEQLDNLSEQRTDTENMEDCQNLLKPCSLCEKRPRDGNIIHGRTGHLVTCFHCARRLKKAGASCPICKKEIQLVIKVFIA
# Target sequence (Q00987 whole entry, looked up): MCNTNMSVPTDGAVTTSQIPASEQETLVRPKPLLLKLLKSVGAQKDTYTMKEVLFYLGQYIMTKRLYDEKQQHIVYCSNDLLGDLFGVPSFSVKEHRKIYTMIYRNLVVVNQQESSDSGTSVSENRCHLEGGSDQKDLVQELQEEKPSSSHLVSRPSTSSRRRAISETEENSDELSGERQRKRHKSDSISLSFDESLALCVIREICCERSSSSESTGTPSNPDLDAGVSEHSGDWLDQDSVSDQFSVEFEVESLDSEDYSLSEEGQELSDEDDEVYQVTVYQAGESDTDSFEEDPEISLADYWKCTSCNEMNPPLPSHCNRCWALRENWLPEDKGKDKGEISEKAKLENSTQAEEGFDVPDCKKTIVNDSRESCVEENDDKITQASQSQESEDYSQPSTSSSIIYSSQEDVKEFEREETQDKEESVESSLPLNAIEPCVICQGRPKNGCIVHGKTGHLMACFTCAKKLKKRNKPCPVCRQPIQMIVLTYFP
# Beta cell apopt: beta cell apoptosis inhibition; AID 435005; 300,000 compounds, 0.8% hits; protection from apoptosis, % (no concentration beside the values); INS-1E cytokine-induced death, ATP luminescence, 48 h; percent of positive-control rescue, neutral wells zero;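 active = Every replicate reaches about 75%, or at least half do and their mean reaches it too, limit read from the data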;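 note: 0% = cytokine-treated negative control wells and 100% = positive control rescue; higher means more ATP so stronger rescue from cytokine killing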
# GRIN3A LBD mod: modulates the human NR3A ligand-binding domain; NR3A LBD differential scanning fluorimetry, Tm shift; 0% = protein alone, 100% = glycine-bound protein; Tm shift relative to glycine control, % at 25 µM; 340,000 compounds, 2.5% hits;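 active = melting temperature shift of at least 10% of the positive control shift, at one fixed dose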
# SKKanGAS inh: SKKanGAS growth inhibition. S. pyogenes SKKanGAS, kanamycin growth, BacTiter-Glo, 6 h. inhibition, % at 7.5 µM. 300,000 compounds, 1.3% hits;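 active = mean replicate score, as percent of positive control median, at least 50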;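 note: strain carries kanamycin resistance gene driven by streptokinase promoter and grows in 40 µg/ml kanamycin; loss of luminescence reflects streptokinase promoter inhibition or plain growth inhibition; 0% = median of DMSO wells and 100% = positive control at its reference dose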
# CSC inhib: blocks cancer stem cells; cancer stem cell-like cells viability, luminescence; inhibition, % at 7.5 µM; 300,000 compounds, 1.1% hits; in the data active = inhibition above about 75%; tested in HMLE shEcad cells
# MPTP inh: blocks calcium-induced mitochondrial swelling; 360,000 compounds, 1.4% hits; isolated mouse mitochondria, Ca2+ swelling absorbance, 30 min; inhibition, % at 10 µM; AID 602449;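 active = inhibition of 50% or more, scaled per plate between neutral and stimulator controls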;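 note: 0% = DMSO wells given calcium and 100% = 1 mM EGTA wells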
# * marks the source's active call; other numbers are inactive results; nt = no result shown. Compounds with a hit are over-represented: about 6.9% of the library has one in this group of screens.
SMILES,Mdm2 MdmX PPI,Beta cell apopt,GRIN3A LBD mod,SKKanGAS inh,CSC inhib,MPTP inh
COc1ccc(OC)c(CCNC(=O)C(=O)Nc2ccc3nc4n(c(=O)c3c2)CCCCC4)c1,-4,8,-1,57*,nt,0
COc1ccc(C(C(=O)NC2CCCC2)N(C(=O)c2snc(-c3ccc(F)cc3)c2N)c2ccc(OC)cc2)cc1 (configuration not stated),21,15,-2,8,-9,4
CCOc1ccc(NS(=O)(=O)c2ccc3[nH]c(=O)cc(C(=O)O)c3c2)cc1,15,-4,3,0,-2,2
O=C(NNC(=O)c1cc(Cl)ccc1[N+](=O)[O-])c1csc(N2CCOCC2)n1,21,1,nt,-6,-23,1
O=C(NC(Cc1ccccc1)C(=O)O)/C(=C/c1cccc([N+](=O)[O-])c1)NC(=O)c1cccc(Br)c1 (configuration not stated),0,nt,-3,6,5,0
Cc1cccc(C(C)C)c1NC(=O)C(C)OC(=O)Cn1cnc2c1c(=O)n(C)c(=O)n2C (configuration not stated),11,-2,-2,-1,-5,-1
CC(C)(CN1CCN(Cc2ccccc2)CC1)NS(=O)(=O)c1ccccc1,-7,4,-1,-5,76*,-1
FC(F)(F)c1ccccc1-n1c(-c2ccco2)n[nH]c1=S,15,-3,-1,4,1,1
O=C(OCC(=O)N1CCc2ccccc21)c1ccc([N+](=O)[O-])o1,26,5,0,nt,-7,-1
O=C(O)c1ccc(N/N=C/C=C/c2ccc([N+](=O)[O-])o2)cc1,-3,5,12*,4,4,8
Cc1cc(C)c(S(=O)(=O)Nc2ccnc(-c3cccnc3)n2)c(C)c1,-1,-5,0,12,1,0
Cc1ccc(C(=O)Nc2nnc(COc3ccccc3)s2)cc1,6,-3,-3,11,-3,0
COC(=O)Cn1c(C(O)c2ccccc2)nc2ccccc21 (configuration not stated),-2,-3,-1,2,-10,-1
COc1ccc(CCC(C)NCC2CCCCC2)cc1 (configuration not stated),-34,-7,-1,4,93*,1
COc1ccc(-c2ccc(C(C)=O)cc2)cc1[C@H]1[C@@H]2C=CCC[C@@]2(C)C(=O)N1Cc1ccccc1,41,13,-2,nt,68,-2
Cc1ccc(Cc2cnc(NC(=O)c3cccs3)s2)cc1,-203,5,-10,78*,-23,-2
Cn1c(N/N=C/c2cccs2)cc(=O)n(C)c1=O,30,0,-1,1,3,-1
Cc1ccc(S(=O)(=O)N2CCN(C(C)C(=O)NCC(C)c3ccccc3)CC2)cc1 (configuration not stated),3,-1,0,nt,7,-1
OCCCNc1cc(-c2ccccc2)nc2cc(-c3ccc(F)cc3)nn12,12,18,-4,30,83*,1
O=C(c1ccc(C(F)(F)F)cc1)N1CCC(=O)N([C@H](COCc2ccc(Cl)cc2)Cc2ccccc2)CC1,nt,nt,nt,nt,nt,0
O=c1[nH]c(/C=C2\C=Nc3ccccc32)c(O)n1Cc1ccccc1F,36,13,10*,14,27,2
C[C@H](CO)N1C[C@H](C)[C@@H](CN(C)C(=O)Nc2ccc(C(F)(F)F)cc2)Oc2ccc(NS(=O)(=O)c3ccccc3)cc2C1=O,5,-4,-8,nt,-2,1
O=C(CNc1cccc(F)c1)Nc1cccc(S(=O)(=O)N2CCCCC2)c1,12,nt,14*,nt,nt,-3
COC(=O)c1c(-c2ccc(SC)cc2)sc2ccc(OC)cc12,-189,-6,13*,nt,27,1
O=C(O)c1ccc(-c2ccc(/C=N/Nc3ccc([N+](=O)[O-])cc3)o2)cc1,23,1,10*,37,-8,15
SMILES,Mdm2 MdmX PPI,Beta cell apopt,GRIN3A LBD mod,SKKanGAS inh,CSC inhib,MPTP inh
O=[N+]([O-])c1ccc(/C=N/N2CCCCC2)cc1,-13,3,1,3,10,-1
CCOc1ccc2nc(SCC(=O)c3ccc(O)cc3O)sc2c1,6,-15,16*,1,12,3
COc1ccc(C(=O)N2CCCC(C)(C(=O)NS(=O)(=O)C3CC3)C2)cc1 (configuration not stated),nt,nt,nt,nt,nt,-1
Cc1ccc(-c2nn(-c3ccccc3)cc2/C=N/NS(=O)(=O)c2ccccc2)cc1,-33,nt,24*,18,nt,8
COc1ccc(NC(=O)c2cccnc2NCCc2ccccc2)cc1,11,-3,18*,0,1,1
CC(=O)c1c(C)oc2ccc(N(C(C)=O)S(=O)(=O)c3cccc4cccnc34)cc12,34,104*,0,0,4,3
COc1ccc2[nH]c3c(=O)n(N)c(=O)[nH]c3c2c1,0,4,2,-6,3,-1
Oc1cccc(C2c3[nH]c4ccccc4c3CCN2Cc2ccoc2)c1 (configuration not stated),-2,-5,-1,-4,-1,3
CCc1cccc(N(CC(=O)NC2CCCCC2)C(=O)c2csnn2)c1,4,0,-5,2,-10,0
COc1ccc(CNCc2c(F)cccc2F)cc1OC,18,nt,-1,4,nt,1
Cc1c(C(=O)Nc2ccc(S(=O)(=O)Nc3ncccn3)cc2)oc2ccc(F)cc12,14,-4,3,9,2,-1
C=CCCC(=O)N1CCCC(C(=O)c2cccc(OC)c2)C1 (configuration not stated),19,-9,-1,-16,20,1
O=C(/C=C/Nc1ccc([N+](=O)[O-])cc1Br)c1cccc2ccccc12,-283,-2,13*,-4,23,3
Cc1ccc(NC(=O)Nc2cccn(Cc3c(F)cccc3Cl)c2=O)cc1,5,3,-22,14,-14,-3
CCOC(=O)C1CCN(C(=O)c2ccc3c(c2)NC(=O)/C(=C\c2ccc(C)cc2)S3)CC1,15,-1,-7,69*,4,-2
OCCN(CCO)c1ccc(C(c2ccc(Cl)cc2)c2ccc(N(CCO)CCO)cc2Cl)c(Cl)c1,16,1,28*,93*,22,-1
CCOc1ccccc1NC(=O)C1CCCN(S(=O)(=O)c2ccc(-n3cnnn3)cc2)C1 (configuration not stated),23,2,2,14,-7,0
CCCOc1ccc(F)cc1-c1cc(C(=O)NCc2cccc(C(F)(F)F)c2)[nH]n1,nt,nt,nt,nt,nt,12
Cc1ccc(Nc2nc(N)nc(CSc3nc4ccccc4s3)n2)cc1,10,-1,17*,9,22,5
CCN(c1ccc(OC)cc1)S(=O)(=O)c1nnc(NC(=O)c2ccccc2Cl)s1,-24,5,3,50*,21,1
N/C(=N\OC(=O)c1cccc(Br)c1)c1ccc([N+](=O)[O-])cc1,-16,-6,14*,-15,-15,2
COc1ccc2ccccc2c1/C=N/NC(=O)c1sc(N)c(C#N)c1C,nt,-5,17*,9,4,2
COc1cc(C2CC(=O)c3c(ccc4ccccc34)N2)ccc1O (configuration not stated),10,-3,-2,0,8,-1
